FBW7 activator – human FBW7 E3 ligase activation, primary screen | Q969H0 | AlphaScreen FBW7–phospho-cyclin E peptide binding, activator screen | normalized activity (activation), % at 26.1 µM | 0.13% of 650,000 active; in the data active means normalized activity above about 1.9%;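 further: purified mutant Fbw7 with reduced substrate affinity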
MITF inh – inhibitors of human MITF. AlphaScreen MITF homodimerization, bead proximity signal. inhibition, % at 2.6 µM. 0.91% of 650,000 active. AID 1259374; in the data active means inhibition above about 50%;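 further: 0% = vehicle wells with protein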
GPR151 ag – activators of human GPR151. activation, % at 11.2 µM. 1% of 650,000 active. AID 1508602. PathHunter beta-arrestin GPR151 cells, luminescence. Q8TDV0; in the data active means activation above about 4.9%;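 further: 0% = median of compound wells and 100% = cells with positive control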
TEAD-YAP inh – TEAD-YAP interaction inhibition | HEK-TIYL cells, TEAD-Gal4/YAP UAS-luciferase luminescence | inhibition, % at 9.12 µM | 1.4% of 640,000 active; in the data active means inhibition above about 32%;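 further: 0% = median of test compound wells and 100% = reference inhibitor wells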
GPR151 confirm – confirmation of human GPR151 activators; shares compounds with GPR151 ag; activation, % at 11.2 µM; 6,700 tested, under 10 active; GPR151 PathHunter beta-arrestin cells, luminescence, 90 min; % of EA-reagent control over plate median;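 active means mean percent activation across replicates above the confirmation screen cutoff of 4.91%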
GPR119 ag – GPR119 activation, counter-screen for GPR151 activators; shares compounds with GPR151 ag; GPR119 PathHunter beta-arrestin cells, luminescence, 90 min; 0 = compound-well median, 100 = enzyme-acceptor control; activation, % at 11.2 µM; 0.3% of 6,700 active; AID 1508611;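 active means mean percent activation in the counterscreen above 29.09%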;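 further: counterscreen on off-target GPR119 to flag nonselective hits from the GPR151 activator screen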
Target sequence (Q8TDV5 whole entry, looked up): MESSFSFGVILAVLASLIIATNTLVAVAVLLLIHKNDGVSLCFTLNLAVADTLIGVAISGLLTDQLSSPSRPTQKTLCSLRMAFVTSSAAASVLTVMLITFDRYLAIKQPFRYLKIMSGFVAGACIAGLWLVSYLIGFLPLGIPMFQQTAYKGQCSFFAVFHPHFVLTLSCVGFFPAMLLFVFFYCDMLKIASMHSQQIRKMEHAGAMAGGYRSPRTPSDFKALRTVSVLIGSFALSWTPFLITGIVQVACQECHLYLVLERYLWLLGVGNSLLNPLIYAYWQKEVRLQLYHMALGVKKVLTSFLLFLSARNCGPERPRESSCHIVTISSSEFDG
* = called active by the depositor; . = no result shown. This is a sample that favours compounds with a hit; in the whole collection about 3.4% have one here.

SMILES	FBW7 activator	MITF inh	GPR151 ag	TEAD-YAP inh	GPR151 confirm	GPR119 ag
Cc1ccccc1NC(=O)NC1(C(=O)N2CCN3CCCC3C2)CCCCC1 (centres undefined)	0	0	12*	-1	0	-1
COc1ccc(/C(C)=N/NC(=O)c2ccccc2Br)cc1	0	20	5.7*	-10	0	6
COc1cc(C(C)=O)ccc1OCCCCN1CCN(Cc2ccccc2)CC1	0	48	2	7	.	.
Cc1nn(CCC(=O)O)c2c1C1C(C2)C1(C)C (centres undefined)	0	-2	0	-9	.	.
CC1CCCC(NC(=O)C2N(Cc3ccc(F)cc3)C(=O)C3C(C(=O)Nc4ccc(Cl)cc4)C4C=CC32O4)C1C (centres undefined)	0	-9	5.3*	1	0	0
COc1ccc(C[C@@H]2NC(=O)[C@H]3CN(C(=O)Oc4ccc(F)cc4)CCN3C2=O)cc1	0	-10	0	10	.	.
CCOc1cc(CN2CCN(C(=O)c3cccc(Cl)c3)CC2)ccc1OC	0	21	0	2	.	.
CCN1CCN(C(CC(C)C)c2nnnn2Cc2ccc3c(c2)OCO3)CC1 (centres undefined)	0	3	5.3*	-3	1	6
O=Cc1ccc(OC(=O)/C=C/c2ccc([N+](=O)[O-])cc2)cc1	0	-15	0	-2	.	.
O=C1CCC(=O)N1CCC1=CCCCC1	0	4	1	14	.	.
O=C(CSc1nnc2ccccn12)c1cc2ccccc2o1	0	8	1	-2	.	.
COc1ccc(C(=O)Nc2c(C)csc2C(=O)O)cc1	0	4	4.9*	-3	-1	4
Cc1ccccc1NC(=O)C1CCCN1C(=O)Nc1ccccc1 (centres undefined)	0	15	-1	10	.	.
COc1ccc(CN2CCC(N3CCCCC3)CC2)c(OC)c1	0	25	-1	1	.	.
O=C(NCc1ccccn1)c1cc2c(ccc3ccccc32)oc1=O	0	9	12*	-11	-1	1
CCCC(C)NS(=O)(=O)c1c(C)cc(C)cc1C (centres undefined)	0	3	7.7*	-5	1	0
COCCCNC(=O)c1ccc(CNC(=O)c2ccc3c(c2)OCO3)cc1	0	5	5.7*	3	-1	-5
CCOC(=O)c1c(NC(=O)CNCC(O)CO)sc(C)c1C (centres undefined)	0	-11	5.3*	-16	1	5
O=S(=O)(c1ccc(C(F)(F)F)cc1)N1CCCN(Cc2ccccc2)C1	0	19	-1	-3	.	.
O=C1CCCN1CCn1cnc2c(Nc3ccc(N4CCOCC4)cc3)nc(N3CCN(c4ccccn4)CC3)nc21	0	6	0	14	.	.
N#C/C(=C\c1cccc([N+](=O)[O-])c1)C(N)=O	0	2	5.7*	-3	0	3
Oc1ccc(CCNc2nc(NCCN3CCOCC3)nc3nc[nH]c23)cc1	0	-4	2	3	.	.
O=C(Nc1ccccc1F)C1CCCN(c2nnc(N3CCCC3=O)s2)C1 (centres undefined)	0	9	5.0*	3	-1	-9
CCC1CCc2c(sc3nc(SCC(=O)Nc4c(C)cccc4C)n(-c4ccccc4)c(=O)c23)C1 (centres undefined)	0	27	8.1*	1	0	-4
CCOc1ccc(N2CCN(CCNC(=O)Nc3cccc(Cl)c3)CC2)cc1	0	21	5.5*	-1	0	4
SMILES	FBW7 activator	MITF inh	GPR151 ag	TEAD-YAP inh	GPR151 confirm	GPR119 ag
Cc1ccc2c(=O)cc(-c3cc(C(=O)O)cc4c3OCOC4)oc2c1	0	14	0	10	.	.
COc1cc([N+](=O)[O-])ccc1NC(=O)c1ccco1	0	12	-1	-7	.	.
COc1cccc(CN2CCN(S(=O)(=O)c3ccccc3)CC2)c1OC	0	-2	0	-4	.	.
Cc1ccc(N(Cc2ccc(C(=O)NC(C)c3ccccc3)cc2)S(C)(=O)=O)cc1C (centres undefined)	0	4	5.5*	11	-1	2
O=CNC(c1ccc(Cl)cc1)c1ccc(Cl)cc1	0	8	0	12	.	.
CC(=O)NC(C(=O)OCC(=O)N(c1ccccc1)c1ccccc1)C(C)C (centres undefined)	0	8	0	-7	.	.
CC[C@H](Cn1nnn(-c2ccccc2)c1=O)NC(=O)c1cccs1	0	19	1	7	.	.
CCOc1ccc(S(=O)(=O)NCC(OCC)OCC)c2cccnc12	0	1	1	-3	.	.
O=C(Nc1ccc2c(c1)OCO2)C1CC12CCN(C(=O)c1ccc(-c3ccco3)cc1)CC2 (centres undefined)	0	-1	5.5*	5	-1	0
O=C(NC1CCC1)c1cc(COc2cccc3cnccc23)on1	0	6	0	27	.	.
O=C1c2ccccc2C(=O)c2c(O)ccc(O)c21	0	5	18*	1	0	2
O=C1Nc2ccc([N+](=O)[O-])cc2C12NN=C(c1ccccc1)S2 (centres undefined)	0	9	5.0*	-44	0	15
CCCCC(=O)N/N=C(\C)CC(=O)Nc1cc(OC)ccc1OC	0	8	0	-3	.	.
COc1cccc(C(=O)N2CCN(C(=O)c3cccc(Cl)c3)CC2)c1	0	22	0	16	.	.
O=c1c2cc(-c3ccccc3)sc2ncn1-n1cccc1	0	9	7.7*	-68	0	3
CC(C)(C)NS(=O)(=O)c1ccc(NC(=O)COc2ccc(Br)cc2)cc1	0	4	16*	1	1	14
COc1cccc(C(C(=O)NC(C)(C)C)N(C(=O)c2csnn2)c2ccccc2)c1 (centres undefined)	0	5	2	-9	.	.
COc1ccc(-n2c(/C=C3/C(=O)N(C)c4ccc(Br)cc43)nc3ccccc3c2=O)cc1	0	-1	-2	6	.	.
COc1ccc(C(=O)N/N=C/c2cc(OC)c(O)c(OC)c2)cc1OC	0	9	-2	-21	.	.
COc1ccc(/C(C)=N/NC(=O)c2ccncc2)c(OC)c1	0	0	0	0	.	.
CCCCCCCC(=O)N/N=C/c1ccccc1OC	0	-4	17*	6	-1	-8
O=C(COc1ccccc1)Nc1ccc(Cl)cn1	0	-1	7.8*	-19	0	-5
Cc1nn(-c2ccc(Nc3ccc(NC(=O)c4cccc(F)c4)cc3)nn2)c(C)c1C	0	-13	7.6*	-22	3	15
Cc1[nH]c2ccccc2c1SCCNC(=O)c1ccc(N2C(=O)CCC2=O)cc1	0	-2	6.2*	7	-1	2
N#C/C(=C\c1cn(Cc2ccccc2)nc1-c1cccnc1)C(=O)Nc1nccs1	0	8	3	2	.	.

Bioassay records (PubChem)
